Measurements: publication PMC4552634, “A New Set of Chemical Starting Points with Plasmodium falciparum Transmission-Blocking Potential for Antimalarial Drug Discovery” (PLoS ONE, 2015)
Among all 13,000 compounds or so, about 3,200 (25%) showed an effect of 50% or more. The list shows a part of the results. Square brackets hold non-standard residues; d marks the D form. Peptide text beside a SMILES is read from it. * marks the point of attachment. Butanoyl(4-(4-HOPh)) = O=C(CCCc1ccc(O)cc1)*

test system: P. falciparum stage V gametocytes; parameters: BacTiter-Glo ATP luminescence viability of purified stage V gametocytes in 384-well plates, per cent inhibition versus DMSO; conditions: 48 h, 5 µM; inhibitor

Compound	% Inhibition
COc1cc2nc(N3CCC(CCCC4CCNCC4)CC3)nc(NCc3ccccn3)c2cc1OC [TCMDC-138494]	104%
CCN(c1ccc(O)c(CN2CCCCC2)c1)c1ccc([N+](=O)[O-])cn1 [TCMDC-138001]	10.77%
Cc1ccc(C(O)CNc2ccnc(Nc3cccc(-c4csc(C)n4)c3)n2)cc1 (stereo not shown) [TCMDC-136570]	6.544%
Oc1cccc(C2CCCN(Cc3cccc4cc[nH]c34)C2)c1 (stereo not shown) [TCMDC-134419]	-7.919%
CO/C(=C\C=C\c1cc2cc(Cl)c(Cl)cc2[nH]1)C(=O)NCCCN1CC(C)N(C)CC1C (stereo not drawn) [TCMDC-139044]	-57.76%
O=c1cc(NCCCNCc2cc(Cl)cc(Cl)c2OCc2ccccc2)[nH]c2ccccc12 [TCMDC-139488]	-11.96%
CCCCCCC1(C)N=C(N)N=C(N)C1c1ccc(Cl)c(Cl)c1 (stereo not shown) [TCMDC-137594]	22.11%
O=C(Nc1ccc2c(c1)CCC2)N[C@H]1CCN(CCCCCNC(=O)C2CC2c2ccc(Cl)c(Cl)c2)C1 (stereo partly shown) [TCMDC-136264]	5.581%
Cc1cccn2c(=O)c3cc(C(=O)NCCc4ccccc4)c(=N)n(CCCOC(C)C)c3nc12 [TCMDC-125410]	68.18%
O=C(NCC1CCC(C(=O)NCc2cccc3ccccc23)CC1)c1ccc(O)c(-c2ccc(Cl)c(Cl)c2)c1 (stereo not shown) [TCMDC-140895]	-0.9635%
COc1ccc(NC(=O)Nc2cccc(-c3cccc(-c4nc5ccccc5[nH]4)c3)c2)cc1 [TCMDC-133246]	-3.32%
Cc1cc(=O)c(C2CCC(c3ccc(Cl)cc3)CC2)c(C)[nH]1 (stereo not drawn) [TCMDC-138154]	9.202%
O=C(/C=C/c1ccc(Cl)c(Cl)c1)N1CCC(CN2CCC(c3c[nH]c4cc5c(cc34)OCO5)CC2)CC1 [TCMDC-139838]	-10.77%
O=C(NCc1ccccc1F)c1ccc(N2CCC(NCc3cccc(-n4cccn4)c3)CC2)cc1 [TCMDC-124670]	2.936%
Cc1ccc2c(Cl)c(C(=O)N3CCCc4ccccc43)sc2c1 [TCMDC-125658]	1.703%
O=C(NCC(=O)N1CCC[C@H]1C(=O)O)[C@@H](Cc1ccccc1)NC(=O)[C@@H]1CCCN1C(=O)CCCc1ccc(O)cc1 [TCMDC-141970] ({Butanoyl(4-(4-HOPh))}-P[dF]GP-OH)	-16.67%
COc1ccc2nccc([C@@H](O)CN3CCC(NCc4cc5cccc(OCc6ccccc6)c5[nH]4)CC3)c2c1 [TCMDC-141117]	10.73%
C[C@@H](COc1ccc(-c2ccccc2)cc1)CON1C(N)=NC(N)=NC1(C)C [TCMDC-124029]	25.59%
Cc1cc(C)c2[nH]cc(C(=O)O)c(=O)c2c1 [TCMDC-123953]	3.462%
Nc1ncnc2nc(-c3ccc(F)cc3)cc(-c3ccc(NC(=O)c4ccccc4)cc3)c12 [TCMDC-134854]	-13.72%
Nc1nc(N)c2c(CCc3ccc4ccccc4c3)cccc2n1 [TCMDC-141975]	-16.21%
O=C(NCCCN1CCCC1=O)c1cnc(N2CCC(Oc3ccccc3)CC2)c(Cl)c1 [TCMDC-134054]	50.82%

Compound	% Inhibition
COc1cc(Cn2ccc3c4c(N)nc(N)nc4ccc32)cc(OC)c1OC [TCMDC-137341]	118.6%
CS(=O)(=O)c1ccc(CCNCc2ccc(-c3ccc(CN(C(=O)c4ccc(Cl)nc4)C4CCN(Cc5ccccc5)CC4)cc3)nc2)cc1 [TCMDC-141519]	96.79%
COc1cc(NC(=O)c2ccc3c(=O)n(Cc4ccccc4)c(=S)[nH]c3c2)cc(OC)c1OC [TCMDC-123804]	26.78%
CCC(=O)OC(CCN(CC)CC)(c1ccccc1)c1ccccc1 [TCMDC-131415]	15.82%
CS(=O)(=O)Nc1ccc2c(C3CCN(CCC4CCN(C(=O)/C=C/c5ccc(Cl)c(Cl)c5)CC4)CC3)c[nH]c2c1 [TCMDC-139956]	32.42%
Oc1c(C(Nc2ccccn2)c2ccc(Cl)cc2Cl)ccc2cccnc12 (stereo not shown) [TCMDC-125559]	98.53%
CC1CC(NCCCNc2cc(=O)c3ccccc3[nH]2)c2c(Cl)c(Cl)cc(Cl)c21 (stereo not shown) [TCMDC-139486]	41.94%
O=C(/C=C/c1cc(C(F)(F)F)ccc1F)NC1CCC(CN2CCC(c3c[nH]c4ccccc34)CC2)CC1 (stereo not drawn) [TCMDC-139855]	-4.527%
N/C(=N\c1cccc(Cc2ccc([N+](=O)[O-])cc2)n1)Nc1ccccc1 [TCMDC-138952]	90.6%
COc1cc(-c2nnc(SCC(=O)Nc3cc(C)on3)n2C)cc(OC)c1O [TCMDC-123652]	-77.31%
COc1cc(CCNC(=N)/C=C/c2ccc(Cl)cc2)ccc1Cl [TCMDC-137457]	106.7%
CC(=O)Nc1ccc(Nc2ncc([N+](=O)[O-])c(Nc3ccccc3C(N)=O)n2)cc1 [TCMDC-138731]	-8.61%
CN1CCN(CC(O)CNC(=O)Nc2ccc(Cl)cc2)CC1 (stereo not shown) [TCMDC-134633]	21.11%
COc1cccc(NC(=O)[C@H](C(C)C)n2c(=O)[nH]c3ccccc3c2=O)c1 [TCMDC-125133]	96.89%
COc1ccc(-c2cc(C(=O)Nc3ccc(CCCN(C)Cc4ccc(OC)c(OC)c4)cc3)c3ccccc3n2)cc1 [TCMDC-131848]	47.44%
CC1(C)N=C(N)N=C(N)N1OCCCCON1C(N)=NC(N)=NC1(C)C [TCMDC-131630]	2.586%
Fc1ccc2[nH]c(-c3cccc(-c4ccc(CNCCN5CCNCC5)cc4)c3)nc2c1 [TCMDC-132863]	90.56%
Nc1cccc(CNCc2cccc(-c3ccc(-c4nc5ccc(C(F)(F)F)cc5[nH]4)cc3)c2)c1 [TCMDC-132935]	-40.76%
CCOC(=O)C1=C(C)NC2=C(C(=O)CC(C)(C)C2)C1c1ccc(Cl)cc1 (stereo not shown) [TCMDC-123497]	10%
Cc1ccc(S(=O)(=O)n2cc(-c3ccnc(N)c3)c3cc(Br)cnc32)cc1 [TCMDC-134306]	-5.282%
Cc1cc(NCCC(=O)NCCOc2ccccc2)nc(NCCc2ccc(F)cc2)n1 [TCMDC-134865]	48.39%
